Source: PubChem BioAssay (Tox21)
Where “and” joins values, the source holds several entries; their conditions need not be identical. Identical values can stand only once. Records with an inconclusive call do not appear. Where a structure was tested more than once in an assay, its records may differ in their call. Calls of active or inactive are those of the source. Unless noted, calls follow the shape of the full dose curve.

Assays:
[1] = Nuclear factor erythroid 2-related factor 2/antioxidant responsive element (Nrf2/ARE) small molecule agonists: qHTS cell viability counter screen in human keratinocytes (AID 1919968; active = well fitted curve in the direction sought with a large enough effect in the repeat runs; an effect the other way counts as inactive or inconclusive; also: nearly all actives have a fitted effect of over 55% in size; also: potency is read from the fitted curve at half-maximal effect)
Method in brief: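 In human HaCaT keratinocytes stably expressing an ARE-driven luciferase, compound exposure lasted 23 h at 37 C under 5% CO2. Viable cells are quantified with a protease-based fluorogenic reagent (CellTiter-Fluor) read 1 h after addition.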

[2] = target: Gonadotropin-releasing hormone receptor (Homo sapiens) (UniProt P30968); experiment: Human gonadotropin-releasing hormone receptor (GnRHR) small molecule agonists, calcium flux assay in GnRHR-HEK293 cells (AID 1920063); also: nearly all actives have a fitted effect of over 35% in size
Method in brief: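 Intracellular calcium rise is the read-out: engineered human GnRHR HEK293 cells, dye-loaded, are exposed to DMSO-dissolved compounds and fluorescence at Ex/Em 480/540 is tracked for 3 min.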

[3] = target: KiSS-1 receptor (Homo sapiens) (UniProt Q969F8); experiment: Human kisspeptin (KISS1R) small molecule agonists, calcium flux assay in KISS1R-HEK293 cells (AID 1920064; active = well fitted curve in the direction sought with a large enough effect in the repeat runs; an effect the other way counts as inactive or inconclusive)
Method in brief: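 Concentration-response testing used 15 concentrations in triplicate on human KISS1R-expressing HEK293 cells. Calcium-dependent fluorescence (Ex/Em 480/540) was followed kinetically for 3 min after compound transfer.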

[4] = G protein-coupled receptor (GPCR) small molecule agonists, calcium flux assay: HEK293 wild type cell line counter screen (AID 1920065)
Method in brief: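 Fluorescence intensity signals activation. After overnight (18 h) culture and a 1 h calcium dye load at 37 C, compounds are added by pin tool and the plate read at 480/540 nm for 3 min in 1 s steps.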

[5] = p53 small molecule agonists, cell-based qHTS assay with human liver microsomes (AID 1963577)
Method in brief: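 Cells carrying a p53-responsive bla reporter were rested 5 h (37 C, 5% CO2) before compound transfer. Human liver microsomes plus NADPH, 0.5 mg/mL final apiece, supplied metabolism during the 16 h 37 C exposure.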

[6] = p53 small molecule agonists, cell-based qHTS assay with human liver microsomes: qHTS cell viability counter screen (AID 1963579); also: nearly all actives have a fitted effect of over 45% in size
Method in brief: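 Seed p53RE-bla cells at 4,000 per well; incubate 5 h at 37 C; add compound, human liver microsomes and NADPH; incubate 16 h at 37 C; add CellTiter-Glo; after 30 min at room temperature, read luminescence.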

[7] = p53 small molecule agonists, cell-based qHTS assay with rat liver microsomes: qHTS cell viability counter screen (AID 1963580); also: nearly all actives have a fitted effect of over 45% in size
Method in brief: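 Cytotoxicity counter screen: intracellular ATP read by CellTiter-Glo luminescence in the p53 reporter wells. HCT-116 p53RE-bla cells were treated for 16 h at 37 C alongside rat liver microsomes and NADPH, each 0.5 mg/mL final.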

[8] = p53 small molecule agonists, cell-based qHTS assay: qHTS cell viability counter screen (AID 1963581); also: nearly all actives have a fitted effect of over 45% in size
Method in brief: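 Luminescence from CellTiter-Glo, reflecting ATP content, serves as the cytotoxicity measure; it is taken after the 2 h reporter substrate step in HCT-116 p53RE-bla cells dosed for 16 h at 37 C.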

[9] = target: 5-hydroxytryptamine receptor 2A (Homo sapiens) (UniProt P28223); experiment: 5-hydroxytryptamine receptor 2A (HTR2A) small molecule antagonists, cell-based qHTS assay (AID 1963586); also: nearly all actives have a fitted effect of over 45% in size
Method in brief: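 CHO cells stably expressing human HTR2A were plated for 18 h at 37 C, then loaded with calcium dye for 1 h. Compounds were preincubated 5 min at room temperature before DOI (4 nM solution) was added. Kinetic fluorescence was read for 3 min.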

[10] = target: 5-hydroxytryptamine receptor 2A (Homo sapiens) (UniProt P28223); experiment: 5-hydroxytryptamine receptor 2A (HTR2A) small molecule agonists, cell-based qHTS assay (AID 1963587); also: nearly all actives have a fitted effect of over 30% in size
Method in brief: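 Kinetic calcium-flux fluorescence (2 min, 1 sec intervals) after compound addition in agonist mode. HTR2A-CHO cells were cultured 18 h, then dye-loaded 1 h at 37 C.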

[11] = target: Muscarinic acetylcholine receptor M1 (Homo sapiens) (UniProt P11229); experiment: Cholinergic receptor muscarinic 1 (CHRM1) small molecule antagonists, cell-based qHTS assay (AID 1963588); also: nearly all actives have a fitted effect of over 40% in size; also: potency is read from the fitted curve at half-maximal effect
Method in brief: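 Compounds were tested at 15 concentrations in three independent runs. Dye-loaded CHRM1-CHO cells were exposed 5 min at room temperature before stimulation by acetylcholine added at 50nM. Intracellular calcium was read kinetically on FDSS for 3 min.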

[12] = target: Muscarinic acetylcholine receptor M1 (Homo sapiens) (UniProt P11229); experiment: Cholinergic receptor muscarinic 1 (CHRM1) small molecule agonists, cell-based qHTS assay (AID 1963589); also: nearly all actives have a fitted effect of over 35% in size
Method in brief: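 Fluorescent calcium dye reports M1 activation in stably transfected CHO cells. Compounds, 15 concentrations, added after 1 h dye loading at 37 C; kinetic reading at 1 sec intervals.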

[13] = target: Beta-2 adrenergic receptor (Homo sapiens) (UniProt P07550); experiment: Adrenergic beta2 receptor (ADRB2) small molecule antagonists, cell-based qHTS assay (AID 1963592); also: nearly all actives have a fitted effect of over 50% in size; also: potency is read from the fitted curve at half-maximal effect
Method in brief: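 Assay format: CHO-ADRB2 cells, 18-20hr seeding at 37C/5% CO2, then compound plus 1nM isoproterenol agonist mix for 0.5hr RT. Homogeneous time-resolved fluorescence cAMP detection after 1hr, expressed as 665/615 nm ratio.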

[14] = target: Beta-2 adrenergic receptor (Homo sapiens) (UniProt P07550); experiment: Adrenergic beta2 receptor (ADRB2) small molecule agonists, cell-based qHTS assay (AID 1963593);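 also: CHO cells stably overexpressing human ADRB2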
Method in brief: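 CHO cells stably over-expressing ADRB2 were plated overnight at 37C, then dosed with compounds plus a stimulation mix containing 100uM IBMX and 25uM Ro-20-1724 for 0.5hr at room temperature. cAMP was measured by HTRF competition, 1hr.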

[15] = target: D(2) dopamine receptor (Homo sapiens) (UniProt P14416); experiment: Dopamine D2 receptor (DRD2) small molecule agonists, cell-based qHTS assay (AID 1963594); also: nearly all actives have a fitted effect of over 35% in size
Method in brief: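 cAMP accumulation in DRD2-HEK293 cells measured by HTRF after 1 h detection; compounds added 10 min before NKH477 (200nM […]) forskolin-analogue stimulation, 30 min at room temperature, with Ro20-1724 present at 0.1 mM final.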

[16] = target: D(2) dopamine receptor (Homo sapiens) (UniProt P14416); experiment: Dopamine D2 receptor (DRD2) small molecule antagonists, cell-based qHTS assay (AID 1963595; active = well fitted inhibition curve with a large enough effect in the signal ratio in the repeat runs, with a control signal flat; the % refers to the signal ratio)
Method in brief: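 HEK293 cells stably expressing DRD2 were preincubated with 0.1 mM Ro20-1724, then with compound for 10 min at room temperature. Cells were stimulated with 200 nM NKH477 plus 12 nM quinpirole for 30 min, and cAMP was read by HTRF.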

[17] = p53 small molecule agonists, cell-based qHTS assay with rat liver microsomes (AID 1963578)
Method in brief: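 Fluorescence from a beta-lactamase reporter under a p53 response element was measured after cells had been incubated 16 h at 37 C with test compound and rat liver microsomes plus NADPH (0.5 mg/mL final each).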

[18] = p53 small molecule agonists, cell-based qHTS assay (AID 1963582; active = well fitted activation curve with a large enough effect in the signal ratio in the repeat runs, not every such curve was filed as active; the % refers to the signal ratio; also: potency is read from the fitted curve at half-maximal effect)
Method in brief: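 After plating, p53RE-bla cells sat 5 h in the incubator; compounds or DMSO vehicle were pinned in; a 16 h incubation at 37 C followed; FRET substrate was added and, 2 h later at RT, fluorescence was measured.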

[19] = cAMP Responsive Elements (CRE) small molecule agonists, cell-based qHTS assay (AID 1963590)
Method in brief: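 Compound exposure lasted 3 h at 37 C/5% CO2 in CRE-bla HEK 293T cells grown in assay medium with 10% dialyzed FBS and 25 mM HEPES. Reporter signal came from LiveBLAzer B/G FRET substrate, 2 h, room temperature.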

[20] = cAMP Responsive Elements (CRE) small molecule antagonists, cell-based qHTS assay (AID 1963591; active = well fitted inhibition curve with a large enough effect in the signal ratio in the repeat runs, not every such curve was filed as active; the % refers to the signal ratio; also: potency is read from the fitted curve at half-maximal effect)
Method in brief: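 Stimulation used NKH477 at a final 0.25 uM for 3 h in compound-treated CRE-bla HEK293T cells, seeded 18 h beforehand. Reporter activity was measured with LiveBLAzer B/G FRET substrate after 2 h at room temperature.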

Measured: Potency

KiSS-1 receptor (Homo sapiens), sequence (Q969F8 whole entry, looked up): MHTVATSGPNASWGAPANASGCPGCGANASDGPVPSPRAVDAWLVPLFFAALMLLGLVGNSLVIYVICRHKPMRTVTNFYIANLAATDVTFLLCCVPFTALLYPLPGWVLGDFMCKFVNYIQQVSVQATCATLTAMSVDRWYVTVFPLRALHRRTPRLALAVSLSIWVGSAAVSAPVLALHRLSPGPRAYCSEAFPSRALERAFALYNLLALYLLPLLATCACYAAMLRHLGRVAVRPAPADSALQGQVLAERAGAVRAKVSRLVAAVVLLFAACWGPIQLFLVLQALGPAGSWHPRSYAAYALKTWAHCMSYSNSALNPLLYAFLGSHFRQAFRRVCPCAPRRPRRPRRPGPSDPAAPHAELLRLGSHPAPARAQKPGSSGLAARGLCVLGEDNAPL
Muscarinic acetylcholine receptor M1 (Homo sapiens), sequence (P11229 whole entry, looked up): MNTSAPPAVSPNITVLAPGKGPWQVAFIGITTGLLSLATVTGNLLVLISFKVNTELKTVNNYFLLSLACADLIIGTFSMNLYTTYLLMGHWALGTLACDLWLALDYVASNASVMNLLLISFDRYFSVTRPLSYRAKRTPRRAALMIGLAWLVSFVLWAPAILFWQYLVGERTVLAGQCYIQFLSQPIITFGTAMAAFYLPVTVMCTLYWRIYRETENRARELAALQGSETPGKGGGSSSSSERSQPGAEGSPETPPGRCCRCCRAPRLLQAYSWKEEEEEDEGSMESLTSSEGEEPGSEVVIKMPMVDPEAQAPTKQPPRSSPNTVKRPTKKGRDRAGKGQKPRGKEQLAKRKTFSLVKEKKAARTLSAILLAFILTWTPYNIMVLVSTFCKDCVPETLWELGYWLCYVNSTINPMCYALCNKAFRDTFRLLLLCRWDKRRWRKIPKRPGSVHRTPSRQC
5-hydroxytryptamine receptor 2A (Homo sapiens), sequence (P28223 whole entry, looked up): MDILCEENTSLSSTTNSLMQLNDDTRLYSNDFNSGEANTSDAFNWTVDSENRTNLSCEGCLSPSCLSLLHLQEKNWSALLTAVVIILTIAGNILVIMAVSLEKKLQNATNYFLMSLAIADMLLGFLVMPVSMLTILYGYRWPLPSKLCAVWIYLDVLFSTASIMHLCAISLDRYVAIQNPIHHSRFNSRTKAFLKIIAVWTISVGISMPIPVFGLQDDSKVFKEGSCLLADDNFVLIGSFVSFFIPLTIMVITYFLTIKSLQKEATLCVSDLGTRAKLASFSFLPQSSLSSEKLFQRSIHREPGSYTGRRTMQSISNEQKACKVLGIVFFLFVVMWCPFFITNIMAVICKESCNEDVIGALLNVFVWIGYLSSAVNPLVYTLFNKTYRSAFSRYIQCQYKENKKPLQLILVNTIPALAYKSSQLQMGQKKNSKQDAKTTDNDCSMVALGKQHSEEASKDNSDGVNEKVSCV
Beta-2 adrenergic receptor (Homo sapiens), sequence (P07550 whole entry, looked up): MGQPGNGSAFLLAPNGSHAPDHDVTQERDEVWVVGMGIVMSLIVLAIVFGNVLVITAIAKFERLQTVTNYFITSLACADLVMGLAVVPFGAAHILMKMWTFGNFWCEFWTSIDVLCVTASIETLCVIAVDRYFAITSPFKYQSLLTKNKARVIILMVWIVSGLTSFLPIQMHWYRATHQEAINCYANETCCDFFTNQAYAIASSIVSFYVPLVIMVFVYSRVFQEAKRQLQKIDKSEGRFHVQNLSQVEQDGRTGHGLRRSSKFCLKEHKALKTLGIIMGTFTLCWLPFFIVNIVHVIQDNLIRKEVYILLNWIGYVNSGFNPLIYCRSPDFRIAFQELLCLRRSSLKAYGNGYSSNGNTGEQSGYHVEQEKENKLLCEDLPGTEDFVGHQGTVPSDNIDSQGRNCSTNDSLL
Gonadotropin-releasing hormone receptor (Homo sapiens), sequence (P30968 whole entry, looked up): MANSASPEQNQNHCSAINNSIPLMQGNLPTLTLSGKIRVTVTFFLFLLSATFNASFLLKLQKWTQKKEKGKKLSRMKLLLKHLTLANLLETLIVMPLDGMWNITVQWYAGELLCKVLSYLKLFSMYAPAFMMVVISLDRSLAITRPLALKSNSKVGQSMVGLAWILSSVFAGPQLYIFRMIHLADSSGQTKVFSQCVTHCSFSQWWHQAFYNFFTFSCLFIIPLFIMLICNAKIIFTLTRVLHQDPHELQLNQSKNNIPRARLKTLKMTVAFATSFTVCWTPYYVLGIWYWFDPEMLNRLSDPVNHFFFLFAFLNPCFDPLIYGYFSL
D(2) dopamine receptor (Homo sapiens), sequence (P14416 whole entry, looked up): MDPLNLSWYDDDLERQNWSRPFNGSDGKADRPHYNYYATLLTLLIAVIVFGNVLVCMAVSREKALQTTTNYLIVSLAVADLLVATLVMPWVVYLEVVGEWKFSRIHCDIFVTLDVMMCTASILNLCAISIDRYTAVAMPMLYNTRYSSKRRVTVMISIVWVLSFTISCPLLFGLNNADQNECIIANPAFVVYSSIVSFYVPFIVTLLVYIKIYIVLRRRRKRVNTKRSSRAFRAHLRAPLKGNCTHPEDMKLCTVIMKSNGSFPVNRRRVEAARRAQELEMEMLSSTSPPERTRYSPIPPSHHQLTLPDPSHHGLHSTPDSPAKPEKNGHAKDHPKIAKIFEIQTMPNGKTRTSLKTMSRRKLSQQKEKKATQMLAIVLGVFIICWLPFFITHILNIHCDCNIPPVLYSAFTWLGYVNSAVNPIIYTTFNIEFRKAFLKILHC

O=[N+]([O-])/C=C/c1ccccc1
active: [1] 17.5 µM and 27.3 µM
not listed: [17] | [18] | [19] | [20]
inactive: all other assays above

NNC(N)=S
active: [1] 16 µM
not listed: [7]
inactive: all other assays above

CC(=NC#N)N(C)Cc1ccc(Cl)nc1
not listed: [7]
inactive: all other assays above

O=C(O)C1C2CCC(O2)C1C(=O)O (stereo not given)
active: [20] 27.6 µM and 49.9 µM
not listed: [6] | [8] | [14]
inactive: all other assays above

CC[N+]1(CC)CCC(OC(=O)C(O)(c2ccccc2)c2ccccc2)C1 (stereo not given)
active: [11] 0.0023 µM
not listed: [9]
inactive: all other assays above

Clc1ccc(Cl)c(Cl)c1
not listed: [7]
inactive: all other assays above

C[C@]12CC[C@H]3[C@@H](CC=C4C[C@@H](O)CC[C@@]43C)[C@@H]1CC[C@@H]2O
not listed: [9] | [10] | [11] | [12] | [13] | [14]
inactive: all other assays above

Oc1ccc(-c2ccccc2)cc1
60.3 µM (active) and inactive: [13]
not listed: [8] | [14]
inactive: all other assays above

COc1cc(N)c(Cl)cc1C(=O)NC1CN2CCC1CC2 (stereo not given)
not listed: [9] | [10] | [15]
inactive: all other assays above

COP(=S)(OC)Oc1ccc(SC)c(C)c1
not listed: [10] | [17]
inactive: all other assays above

S=c1[nH]c2ccccc2[nH]1
not listed: [9] | [12] | [14]
inactive: all other assays above

CCCCCc1cc(O)cc(O)c1
not listed: [8] | [17] | [19]
inactive: all other assays above

COC(=O)Nc1nc2ccccc2[nH]1
active: [18] 9.13 µM
not listed: [8] | [12] | [20]
inactive: all other assays above

N#CS
not listed: [8] | [20]
inactive: all other assays above
